Reference: ChEMBL document CHEMBL1157539, “Thousands of chemical starting points for antimalarial lead identification” (Nature, 2010)

Test system: Plasmodium falciparum
Assay: GSK_TCMDC: Inhibition of Plasmodium falciparum Dd2 in whole red blood cells, using parasite LDH activity as an index of growth. Test compounds present at 2uM
Format: functional

First: O=C(O)C(F)(F)F.O=S(=O)(NCCN1CCCC1)c1ccc(-c2cccc(CNCc3ccc(F)cc3)c2)cc1
Second: O=C(Nc1cccc(CN2CCCN(Cc3cccc(O)c3)CC2)c1)c1ccc2ccccc2c1.O=C(O)C(F)(F)F
The Inhibition of the first is lower: 41% for the first, 42% for the second.

Compared with `CCOc1cc2c(cc1S(=O)(=O)c1ccc(COc3ccc(C(F)(F)F)cc3)cc1)CCN(C)CC2.Cl`, `Cl.O=S(=O)(c1ccc(OCc2ccc(Cl)cc2)cc1)c1cc2c(cc1OCc1ccccc1)CCN(CC1CC1)CC2` is lower in Inhibition: 14% for the first, 0% for the second.

First: CCNc1nc(OCC(F)(F)F)nc(N(c2ccccc2)c2ccccc2)n1
Second: CCOC(=O)c1ccc(NCc2ccccn2)cc1
The Inhibition of the first is higher: 83% for the first, 0% for the second.

Compared with `COc1ccccc1C1CCN(C2CCC(NC(=O)/C=C/c3ccc(C(F)(F)F)cc3)CC2)CC1` (centres undefined), `Cl.N#Cc1ccc2c(c1)CCN(CCC1CCC(NC(=O)/C=C/c3c[nH]c4c(Br)cccc34)CC1)CC2` (centres undefined) is higher in Inhibition: 7% for the first, 65% for the second.

Going from `Cc1cccc2nc(-c3ccc(-c4ccc(NC(=O)Nc5ccsc5)cc4)s3)[nH]c12` to `CCOc1ccc(-c2nc(NC(=O)COc3ccc(OC)cc3)sc2C)cc1`, the Inhibition falls from 88% to 87%.

Compared with `O=C(Nc1ccc(N2CCN(c3ncccc3C(F)(F)F)CC2)nc1)c1cccs1`, `O=C(C1CC1)N1c2ccccc2CCc2ccccc21` is higher in Inhibition: 40% for the first, 57% for the second.

First: CCOC(=O)CCc1cc(F)c(F)c(OC[C@H](O)CNC(C)(C)C(O)c2ccc3ccccc3c2)c1.Cl (some centres undefined)
Second: CCc1cc(NC2CCN(C)CC2)nc(Nc2ccc(C)cc2)n1
The Inhibition of the first is higher: 92% for the first, 11% for the second.
